Screening data as filed in PubChem.
The list is not random: actives were taken first. Their share in the collection is about 2%.
Efa HMGR inh: E. faecalis class II HMG-CoA reductase inhibition; purified E. faecalis HMGR, NADPH absorbance 340 nm kinetic; inhibition, % at 10 µM; actives 0.41% (n = 190,000); AID 1066;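 active = inhibition above a set limit, the median over all tested compounds plus 3 SD, cut at about 9.5% in these data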;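 note: enzyme runs in reverse so mevalonate oxidation gives rising NADPH absorbance; 0% = complete reaction with DMSO and 100% = background rate lacking mevalonate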
Hsp70 activator: Hsp70 transcriptional activation, primary screen | AID 1203 | HeLa Hsp70 promoter luciferase reporter, luminescence; scaled: vehicle 0, proteasome-inhibitor control 100% | activation, % at 10 µM | actives 0.04% (n = 200,000);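 active = activation above the mean across all tested compounds plus 3 SD, cutoff set per campaign, cut at about 5.5% in these data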;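 note: 100% = MG132 at 30 µM as the positive control and 0% = DMSO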
Arbovirus inh: arbovirus infection inhibition. inhibition, % at 10 µM. AID 1251. actives 0.37% (n = 200,000). arbovirus infection cell-based antiviral screen; in the data active = inhibition above about 30%
Wee1 stabilizer: inhibitors of human Wee1 degradation; AID 1321; actives 1.2% (n = 220,000); reporter increase, % at 5 µM; HeLa Luc-Wee1K328M stability, luciferase luminescence; 100% = proteasome inhibitor MG132 effect;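 active = activation above the mean of all tested compounds plus 3 SD, set per screening run, cut at about 8.8% in these data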;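 note: cells exposed to compound for 20 h before luminescence read; 0% = DMSO alone and 100% = MG132 at 30 µM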
PKD1 kinase inh: inhibitors of human PKD1 kinase. actives 0.056% (n = 200,000). AID 797. PKD1 kinase fluorescence polarization assay. inhibition, % (test concentration not listed). Q15139; in the data active = inhibition above about 50%
Target sequence (Q15139 whole entry, looked up): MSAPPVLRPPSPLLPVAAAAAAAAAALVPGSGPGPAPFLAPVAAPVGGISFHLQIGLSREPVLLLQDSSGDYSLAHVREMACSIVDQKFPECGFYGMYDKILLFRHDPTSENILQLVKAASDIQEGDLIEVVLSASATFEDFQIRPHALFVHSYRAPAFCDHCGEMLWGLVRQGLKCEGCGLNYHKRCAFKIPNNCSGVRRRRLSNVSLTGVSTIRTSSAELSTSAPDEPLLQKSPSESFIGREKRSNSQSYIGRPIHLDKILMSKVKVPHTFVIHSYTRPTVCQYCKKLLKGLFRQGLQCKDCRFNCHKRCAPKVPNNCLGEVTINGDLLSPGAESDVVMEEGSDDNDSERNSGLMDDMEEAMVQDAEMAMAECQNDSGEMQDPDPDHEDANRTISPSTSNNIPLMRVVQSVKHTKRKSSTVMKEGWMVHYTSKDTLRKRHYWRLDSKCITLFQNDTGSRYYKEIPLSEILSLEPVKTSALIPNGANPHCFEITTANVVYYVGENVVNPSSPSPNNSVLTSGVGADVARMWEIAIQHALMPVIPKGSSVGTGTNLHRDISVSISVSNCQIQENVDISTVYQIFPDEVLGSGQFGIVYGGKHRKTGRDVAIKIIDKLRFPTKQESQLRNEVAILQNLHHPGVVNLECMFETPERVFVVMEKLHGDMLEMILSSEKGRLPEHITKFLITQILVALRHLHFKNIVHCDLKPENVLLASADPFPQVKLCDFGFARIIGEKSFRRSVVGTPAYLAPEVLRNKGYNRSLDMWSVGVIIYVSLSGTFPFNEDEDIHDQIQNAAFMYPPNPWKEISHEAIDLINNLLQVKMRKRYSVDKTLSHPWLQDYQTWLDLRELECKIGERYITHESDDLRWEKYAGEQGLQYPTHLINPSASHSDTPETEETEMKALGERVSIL
Wee1 stab conf: human Wee1 degradation inhibition, confirmation; shares compounds with Wee1 stabilizer; HeLa Luc-Wee1K328M degradation, luminescence; vehicle 0%, proteasome-blocked wells 100%; activation, % at 5 µM; actives 4% (n = 1,100); in the data active = activation above about 8.9%
Numbers without * were called inactive; · = no result shown.

SMILES	Efa HMGR inh	Hsp70 activator	Arbovirus inh	Wee1 stabilizer	PKD1 kinase inh	Wee1 stab conf
Cc1ccc(S(=O)(=O)NC2CCCCC2)c(C)c1NS(C)(=O)=O	-9	0	7	0	2	·
COc1ccc2c(=O)c(Oc3ccc(C(=O)O)cc3)c(C(F)(F)F)oc2c1	-3	0	6	-3	-1	·
CC(=O)Nc1ccc2nc3ccccc3nc2c1	·	·	·	24*	·	-1
NS(=O)(=O)c1ccc(CCNCC(=O)N2CCC(Cc3ccccc3)CC2)cc1	·	·	·	-2	·	·
CC(=O)Nc1ccc(N2CCCCC2)cc1	0	0	4	12*	-4	2
COc1ccc([N+](=O)[O-])cc1NC(=O)CCN1CCN(CCO)CC1	-4	0	-4	19*	2	-2
O=S(=O)(Nc1nc2ccccc2nc1Nc1ccc2c(c1)OCO2)c1ccccc1	-8	0	20	14*	-2	-1
C/C=C/C(=O)OCC(=O)Nc1ccc(C)c(S(=O)(=O)N(C)C)c1	0	0	5	0	-10	·
CN(C)C(=S)N=Nc1[nH]c2ccccc2c1O	8	0	-12	11*	0	-1
O=C(CNC(=O)c1ccc2c(c1)OCCO2)N/N=C/c1ccc(O)cc1O	-3	0	-5	-1	-3	·
CNC(=O)c1c(Cl)cnn1-c1ccc(F)cc1	-2	0	-1	13*	-2	3
O=C(NCCN1CCOCC1)c1ccncc1	-1	0	4	12*	-6	5
Cc1ccc2c(CSc3nnc(C4CC4)n3N)cc(=O)oc2c1C	-3	0	10	12*	2	2
Cc1ccsc1/C=N/Nc1nc2ccccc2s1	-2	0	2	14*	-4	6
CC(=O)Nc1ccc(N2CCCC2)cc1	-4	0	2	0	0	·
Cc1cc(C)c2[nH]c(=O)c(CN(Cc3cccs3)C(=S)NCC3CCCO3)cc2c1 (configuration not stated)	-1	0	13	-3	-5	·
C(=N\Nc1nc2ccccc2[nH]1)/c1ccc2c(c1)OCCO2	·	·	·	11*	·	0
O=C(NNC(=O)c1cccnc1)Nc1cccc(Cl)c1Cl	3	0	2	2	6	·
COC(=O)c1ccccc1NC(=O)CSCC(=O)Nc1ccccc1	-5	0	9	5	2	·
Cc1ccc(-c2nnc(SCC(=O)N3CCCC3)o2)cc1	-1	0	0	-1	-17	·
O=C(Nc1cc(S(=O)(=O)N2CCCC2)ccc1OCC(F)(F)F)c1ccccc1F	2	0	-4	13*	-8	3
COc1cc(OC)cc(C(=O)NC2CCSC2=O)c1 (configuration not stated)	5	0	-3	12*	-7	0
CC(=O)Nc1ccc2nc(NC(=O)c3cccs3)sc2c1	·	·	·	11*	·	1
COc1ccc(C(=O)N=c2sc3c(C)ccc(OC)c3n2C)cc1OC	·	·	·	12*	·	8
COc1ccc(C2CC(c3ccc(C)o3)=NN2C(C)=O)cc1 (configuration not stated)	-2	0	1	12*	19	1
SMILES	Efa HMGR inh	Hsp70 activator	Arbovirus inh	Wee1 stabilizer	PKD1 kinase inh	Wee1 stab conf
OC(COCC(F)(F)C(F)(F)C(F)(F)C(F)F)Cn1c2ccccc2c2ccccc21 (configuration not stated)	-1	0	-36	11*	-7	0
Cc1cc(N/C=C\c2nnnn2-c2ccccc2)no1	3	0	-7	-1	-10	·
Cc1cc(-c2nnc(-c3cccc(Cl)c3)o2)no1	·	·	·	18*	·	2
Cc1cccc(CCNC(=O)CCCOc2cc(=O)n(C)c3ccccc23)c1	-3	0	-17	0	-8	·
Nc1ccc2nc3c(=O)n(CCc4ccccc4)c(=O)[nH]c3nc2c1	·	·	·	0	·	·
N#C/C(=C\c1cn[nH]c1-c1ccccc1Br)C(=O)O	-6	0	0	13*	4	-1
Cc1cc(NS(=O)(=O)c2ccc(NC(=O)c3cc4cc(Br)ccc4oc3=O)cc2)no1	-10	0	-1	-1	2	·
CCc1nc(C)cc2c1sc1ccccc12	·	·	·	25*	·	1
C/C(N)=C(/C#N)C(=O)COC(=O)c1oc2ccccc2c1COC(C)C	-2	0	7	-4	-4	·
Cc1cc(C)n2nc(C(=O)NCc3ccco3)cc2n1	1	0	2	17*	1	1
O=C(NCc1ccccc1)NC1CC2CCC(C1)N2Cc1ccco1 (configuration not stated)	-4	0	5	0	-3	·
Cc1ccc(C(=O)Nc2nc(C)c(C)s2)o1	-9	1	-12	3	0	·
C#CC1(NC(=O)NC(C)C)CCCCC1	5	0	15	-1	-2	·
COc1ccc(-c2cc(=NC(CC(C)C)C(=O)O)c3cc(C)ccc3o2)cc1 (configuration not stated)	-3	0	3	12*	-17	-1
Cc1nc(NC(=O)c2ccc3c(c2)OCO3)ccc1Br	0	1	-5	19*	5	1
CSc1nnc2c(n1)OC=Nc1ccc(Br)cc1-2	·	·	·	-3	·	·
COC(=O)c1cccc(Nc2ncnc3sccc23)c1	-1	0	0	14*	9	0
COc1ccc(CC(=O)Nc2cccc(C(=O)Nc3cccc(C)c3)c2)cc1	0	0	-8	3	-2	·
CC(c1ccccc1)n1cc(C(=O)NCC2COc3ccccc3O2)nn1 (configuration not stated)	-4	0	-5	15*	-5	3
Cc1ncoc1C(=O)Nc1ncc([N+](=O)[O-])s1	-3	0	0	14*	10	8
Cc1ccnc(NC(=O)CCCOc2cc(=O)n(C)c3ccccc23)c1	5	4	-14	14*	1	46*
COc1ccc(S(=O)(=O)N2CCN(CC(=O)Nc3ccc(F)c(F)c3)CC2)cc1	3	0	3	12*	5	1
CN(C)C(=S)SCC(=O)Nc1ccc(Cl)cc1Cl	1	0	-3	1	-14	·
Cc1ccc(NC(=O)COC(=O)CCc2ccc(S(=O)(=O)N3CCOCC3)cc2)cc1F	0	0	10	-1	1	·
COc1ccc(/C=C/C(=O)NC(=S)N2CCN(c3ccccc3OC)CC2)cc1	·	·	·	12*	·	5
Brc1ccc2c(c1)OCCOCCOc1cc(Br)ccc1OCCOCCOCCO2	-1	0	-19	-1	-9	·
CCn1c(CSc2nc(C)cc(C)n2)nnc1SCC(=O)N1CCCc2ccccc21	4	0	4	14*	-11	1
